Assay outcomes from PubChem BioAssay.
The list is not random: actives were taken first. Their share in the collection is about 3.2%.
VDR inhibitor – vitamin D3 receptor (human) inhibition; P11473; VDR-SRC2-3 peptide fluorescence polarization, 2 h; Potency, µM, most hits filed as inhibitors; 0.93% of 400,000 active; AID 504847
Target sequence (P11473 whole entry, looked up): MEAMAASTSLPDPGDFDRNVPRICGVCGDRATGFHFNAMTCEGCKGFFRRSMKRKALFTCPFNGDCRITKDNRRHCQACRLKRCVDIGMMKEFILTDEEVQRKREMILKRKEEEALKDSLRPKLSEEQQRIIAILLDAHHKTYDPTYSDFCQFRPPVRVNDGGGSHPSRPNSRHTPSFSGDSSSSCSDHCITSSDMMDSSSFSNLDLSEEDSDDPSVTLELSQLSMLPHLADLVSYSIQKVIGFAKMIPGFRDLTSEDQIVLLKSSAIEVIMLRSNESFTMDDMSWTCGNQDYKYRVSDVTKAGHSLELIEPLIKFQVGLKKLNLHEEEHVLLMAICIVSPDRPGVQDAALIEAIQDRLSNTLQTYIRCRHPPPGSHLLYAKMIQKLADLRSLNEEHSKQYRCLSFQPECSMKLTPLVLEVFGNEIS
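After 23 nl compound addition and a short centrifugation, plates sat for 2 hours at ambient temperature; polarization of fluorescence then indicated loss of VDR binding to peptide SRC2-3.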
USP1-UAF1 inh – blocks the human USP1/UAF1 deubiquitinase complex; O94782; recombinant USP1/UAF1, Ub-Rhodamine cleavage fluorescence; Potency, µM (highest dose often 57.1 µM), hits mostly inhibitors; 0.23% of 390,000 active; AID 743255; also: nearly all actives have a fitted effect of over 60% in size
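High-throughput fluorogenic screen: 1nM USP1/UAF1 complex, Ub-Rho substrate 150nM final, 50mM HEPES pH 7.8 with 0.5mM EDTA, 0.1 mg/ml BSA, 1mM TCEP and 0.01% Tween-20.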
PLK1 PBD inh – inhibitors of human PLK1 polo-box domain binding | Plk1 PBD binding of FITC phosphopeptide, fluorescence polarization | AID 720504 | 2.8% of 360,000 active | P53350 | Potency, µM, hits mostly inhibitors; also: series mostly up to about 57 µM; nearly all actives have a fitted effect of over 65% in size
GALK inhibitor – blocks human galactokinase activity | P51570 | Purified GALK, Kinase-Glo residual ATP luminescence | Potency, µM (series often up to 57.5 µM), hits mostly inhibitors | 0.007% of 270,000 active | AID 1868
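5 nM enzyme, 35 uM ATP, 100 uM galactose, 20 mM HEPES pH8.0, 5 mM MgCl2; 1 h RT; residual ATP by Kinase-Glo Plus luminescence, qHTS format.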
USP2a inh – inhibitors of human ubiquitin-specific protease USP2a; O75604; USP2 core, Ub-CHOP2 coupled fluorogenic reporter, 485/531; Potency, µM (highest dose often 38.3 µM), usual class: inhibitors; 0.01% of 330,000 active; AID 463254
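USP2 core (10nM final) preincubated 30min RT with compound in 20mM Tris-HCl pH 8.0, 2mM CaCl2, 2mM beta-mercaptoethanol, 0.05% CHAPS; 25nM Ub-CHOP2 plus 25nM reporter substrate added, fluorescence (Ex485/Em531) read after 60min.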
Coupling enz – coupling enzyme interference in Giardia aldolase counter-screen | coupling enzyme system counterscreen, AmpLite Red fluorescence | activity change, negative = inhibition, % at 58.2 µM, hits read low | 0.67% of 290,000 active; in the data active = activity change below about -30%
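Final compound at 57.5 uM, incubated 10 min at RT with coupling enzyme reagent (glyceraldehyde-3-phosphate), then 20 min with substrate and AmpLite Red detection. Fluorescence read at 525/598 nm; tests interference with the coupling assay, not aldolase inhibition.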
A number is an active result; ! = a repeat was not active. Unless noted, calls follow the shape of the dose curve; as a rule, active = well fitted curve in the direction sought with a large enough effect; inconclusive = small, poorly fitted or top-dose-only effect, or another doubt; inactive = no such curve, though single readings can be large; an effect the other way counts as inactive or inconclusive.

`COc1ccccc1CNC(=O)c1cn(C)c(=O)c2cc(OC)c(OC)cc12` gave VDR inhibitor inconclusive, USP1-UAF1 inh inactive, PLK1 PBD inh 19µM, GALK inhibitor inactive, USP2a inh inactive and Coupling enz inactive.
For COC(=O)Cc1ccc(O)c(N)c1 the results were VDR inhibitor inconclusive, USP1-UAF1 inh inactive, PLK1 PBD inh 9.47µM, GALK inhibitor inactive, USP2a inh inactive and Coupling enz inactive.
Screening COc1ccc(-c2cc(C(=O)Nc3sc4c(c3C#N)CCCC4)c3ccccc3n2)cc1 returned VDR inhibitor inactive, USP1-UAF1 inh inactive, PLK1 PBD inh inactive, GALK inhibitor inactive, USP2a inh inactive and Coupling enz inactive.
`O=C(NCCn1cc(SCc2ccccc2)c2ccccc21)c1ccccc1F` gave VDR inhibitor inactive, USP1-UAF1 inh inactive, PLK1 PBD inh inactive, USP2a inh inactive and Coupling enz inactive.
`CCn1c(C)nc2cc(C(=O)N/N=C/c3cccc(OC)c3O)ccc21` gave VDR inhibitor inactive, USP1-UAF1 inh inactive, PLK1 PBD inh inactive, GALK inhibitor inactive, USP2a inh inactive and Coupling enz inactive.
`O=C1C(Cc2ccccc2)Nc2ncnc(N3CCOCC3)c2N1Cc1ccc(Cl)cc1` (centres undefined) gave VDR inhibitor inactive, USP1-UAF1 inh inactive, PLK1 PBD inh 26.7µM! and USP2a inh inactive.
For CC/C=C\C/C=C\C/C=C\C/C=C\C/C=C\C/C=C\CCC(=O)O the results were VDR inhibitor 32µM! and Coupling enz inactive.
For CC(=O)c1nnn(-c2cccc([N+](=O)[O-])c2)c1C the results were VDR inhibitor inactive, USP1-UAF1 inh inactive, PLK1 PBD inh inactive, GALK inhibitor inactive, USP2a inh inactive and Coupling enz -38.
`CCC1CCCCN1CC(=O)Nc1cc(OC)c(OC)cc1C#N` (centres undefined) gave VDR inhibitor inactive, USP1-UAF1 inh inactive, PLK1 PBD inh inactive, GALK inhibitor inactive, USP2a inh inactive and Coupling enz inactive.
COC(=O)C1C(=O)N2CCCSC2=C(C#N)C1c1cccs1 (centres undefined) was read as VDR inhibitor inactive, USP1-UAF1 inh inactive, PLK1 PBD inh inactive, GALK inhibitor inactive, USP2a inh inactive and Coupling enz inactive.
Screening COc1ccccc1NC1=C(Cl)C(=O)N(c2ccccc2)C1=O returned VDR inhibitor inactive, USP1-UAF1 inh inactive, PLK1 PBD inh inactive, USP2a inh inactive and Coupling enz inactive.
`CC(C)(C)c1ccc(OC(=O)c2ccc(-n3cncn3)nc2)cc1` gave GALK inhibitor inactive, USP2a inh inactive and Coupling enz inactive.
For CC1CC(C)CN(C(=O)CCNS(=O)(=O)c2ccc3c(c2)CCC(=O)N3)C1 (centres undefined) the results were VDR inhibitor inactive, USP1-UAF1 inh inactive, PLK1 PBD inh inactive, USP2a inh inactive and Coupling enz inactive.
C=CCSc1nc(C)c(CCC(C)C)c(=O)[nH]1 was read as VDR inhibitor inactive, USP1-UAF1 inh inactive, PLK1 PBD inh 26.7µM, GALK inhibitor inactive, USP2a inh inactive and Coupling enz inactive.
CCCCC1=CC2=CC(=O)C(C)(OC(=O)CC)C(=O)C2=CN1CCCCO (centres undefined) was read as VDR inhibitor inactive, USP1-UAF1 inh inconclusive, PLK1 PBD inh inactive, GALK inhibitor inactive, USP2a inh inactive and Coupling enz -35.1!.
O=C(COC(=O)Cc1ccccc1F)Nc1ccc(Cl)cn1 was read as VDR inhibitor inconclusive, USP1-UAF1 inh inactive, PLK1 PBD inh 17µM, GALK inhibitor inactive, USP2a inh inactive and Coupling enz inactive.
Screening COc1ccc(-c2ccc(C3C4C=CCCC4(C)C(=O)N3Cc3ccccc3)c(F)c2)cc1 (centres undefined) returned VDR inhibitor inactive and Coupling enz inactive.
Screening O=C(O)c1cccc(-n2sc3ccccc3c2=O)c1 returned VDR inhibitor 7.1µM, USP1-UAF1 inh inactive, PLK1 PBD inh 1.2µM and USP2a inh inactive.
CC1(C)CN(c2ccccc2)N(C(=O)c2ccc(C#N)cc2)C1=O was read as VDR inhibitor inactive, USP1-UAF1 inh inactive, PLK1 PBD inh inactive, GALK inhibitor inactive, USP2a inh inactive and Coupling enz inactive.
Screening CC(C(=O)NCCCN1CCOCC1)n1cccc1C(=O)c1ccccc1 (centres undefined) returned VDR inhibitor inactive, USP1-UAF1 inh inactive, PLK1 PBD inh inactive, GALK inhibitor inactive, USP2a inh inactive and Coupling enz inactive.
Screening CCN(Cc1ccccc1)C(=O)CN1C(=O)c2ccccc2S1(=O)=O returned VDR inhibitor inactive, USP1-UAF1 inh inactive, PLK1 PBD inh inactive and USP2a inh inactive.
For O=C(CN1C(=O)C2C3CC(C(Br)C3Br)C2C1=O)OCC(=O)c1cccc([N+](=O)[O-])c1 (centres undefined) the results were VDR inhibitor inactive, USP1-UAF1 inh inactive, PLK1 PBD inh 21µM, GALK inhibitor inactive, USP2a inh inactive and Coupling enz inactive.
`Cc1cc(=O)oc2cc(NC(=O)C3COc4ccccc4O3)ccc12` (centres undefined) gave VDR inhibitor inactive, USP1-UAF1 inh inconclusive, PLK1 PBD inh inactive, GALK inhibitor inactive, USP2a inh inactive and Coupling enz inactive.
Screening Cc1cc(C(=O)CCl)c(C)n1-c1ccon1 returned VDR inhibitor inactive, USP1-UAF1 inh inactive, PLK1 PBD inh 27µM, GALK inhibitor inactive, USP2a inh inactive and Coupling enz inactive.
Screening O=C1C(Cl)=C(Nc2ccccc2O)C(=O)N1CCc1ccccc1 returned VDR inhibitor inactive, USP1-UAF1 inh inactive, PLK1 PBD inh 4.23µM, GALK inhibitor inactive, USP2a inh inactive and Coupling enz inactive.
For CCOc1cc(C2C(C#N)=C(N)SC(N)=C2C#N)ccc1OCCN1CCOCC1 the results were VDR inhibitor inconclusive, USP1-UAF1 inh inactive, PLK1 PBD inh 27µM, GALK inhibitor inactive, USP2a inh inactive and Coupling enz inactive.
Screening COc1cccc2oc(-c3ccco3)cc(=O)c12 returned VDR inhibitor inconclusive, USP1-UAF1 inh inactive, PLK1 PBD inh 21µM, USP2a inh inactive and Coupling enz inactive.
Screening Cc1nc2[nH]c(=S)[nH]c(=O)c2nc1C returned VDR inhibitor inactive, USP1-UAF1 inh inactive and PLK1 PBD inh inactive.
Screening CC(C)(C)c1nnc(NC(=O)c2cc(-c3ccccc3)nc3ccccc23)s1 returned VDR inhibitor inconclusive, USP1-UAF1 inh inactive, PLK1 PBD inh 24µM, GALK inhibitor inactive, USP2a inh inactive and Coupling enz inactive.
For COc1ccccc1/C=N/NC(=O)CCSc1ccccc1 the results were VDR inhibitor inactive, USP1-UAF1 inh inactive, PLK1 PBD inh inactive, GALK inhibitor inactive, USP2a inh inactive and Coupling enz -33.
